From PubChem
Only some compounds are listed: those with a hit (about 3.9% of all), similar ones and a draw of the others.
AHR act = human AHR activation. hit rate 2.5% among 320,000. P35869. activation, % at 5 µM. AHR-responsive luciferase reporter cells, luminescence; in the data active = activation above about 47%;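 also: 0% = vehicle wells and 100% = reference agonist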
HIF act = HIF pathway transcriptional activation. AID 1910. U2OS HRE-luciferase reporter, luminescence; normalized: DMSO 0%, desferrioxamine 100%. activation, % at 7.5 µM (by protocol). hit rate 0.32% among 300,000;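 active = mean activation of at least 10% of the iron chelator positive control signal, with at least half of replicates also reaching 10%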
PLCg1 inh = inhibitors of human phospholipase C gamma1 | purified PLC-gamma1, fluorogenic substrate, fluorescence | inhibition, % at 12.2 µM | hit rate 0.84% among 370,000 | AID 720700; in the data active = inhibition above about 9.5%
Yeast superoxide = lowers age-related superoxide in aged yeast cells; S. cerevisiae aged cells, superoxide DHE fluorescence; active compounds read low; superoxide response (% of plate mean), % at 10 µM; hit rate 0.18% among 330,000; AID 2690;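 active = superoxide response under a set limit, about three screen SD below normal, cut at about 65% in these data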;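 also: yeast aged for seven days with compound at 30 °C before DHE staining; 100% = average MFI of all compound-treated wells on the plate with controls excluded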
PLCb3 inh = inhibitors of human phospholipase C beta3. Q01970. AID 720704. Purified PLC-beta3, fluorogenic substrate, fluorescence. inhibition, % at 12.2 µM. hit rate 0.18% among 370,000; in the data active = inhibition above about 11%;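 also: 0% = median of compound wells on plate and 100% = full blocker control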
HGIII-sPLA2 inh = Blocks human group III sPLA2 activity | QFRET BODIPY PC-A2 liposome hydrolysis, fluorescence | inhibition, % at 12.2 µM | hit rate 0.56% among 370,000;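 active = inhibition above mean plus 3 SD of compounds lying within the high and low control bounds, cut at about 19% in these data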;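 also: 0% = median of test compound wells and 100% = no enzyme DMSO wells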
AHR act confirm = confirmation of human aryl hydrocarbon receptor activators; hit rate 87% among 2,300; activation, % at 9 µM; human cells, AHR-responsive luciferase reporter, luminescence; shares compounds with AHR act; in the data active = activation above about 49%;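 also: HepG2 hepatoma cells carrying a DRE-driven firefly luciferase reporter; 0% = vehicle wells and 100% = reference agonist wells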
PXR act counter = counter-screen for AHR activators: human PXR activators | shares compounds with AHR act | cell-based PXR reporter, luciferase luminescence | activation, % at 11.6 µM | hit rate 88% among 2,300; in the data active = activation above about 11%;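 also: human hepatoma DPX-2 cells expressing full-length human PXR; 0% = DMSO and 100% = reference agonist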
Target sequence (O75469 whole entry, looked up): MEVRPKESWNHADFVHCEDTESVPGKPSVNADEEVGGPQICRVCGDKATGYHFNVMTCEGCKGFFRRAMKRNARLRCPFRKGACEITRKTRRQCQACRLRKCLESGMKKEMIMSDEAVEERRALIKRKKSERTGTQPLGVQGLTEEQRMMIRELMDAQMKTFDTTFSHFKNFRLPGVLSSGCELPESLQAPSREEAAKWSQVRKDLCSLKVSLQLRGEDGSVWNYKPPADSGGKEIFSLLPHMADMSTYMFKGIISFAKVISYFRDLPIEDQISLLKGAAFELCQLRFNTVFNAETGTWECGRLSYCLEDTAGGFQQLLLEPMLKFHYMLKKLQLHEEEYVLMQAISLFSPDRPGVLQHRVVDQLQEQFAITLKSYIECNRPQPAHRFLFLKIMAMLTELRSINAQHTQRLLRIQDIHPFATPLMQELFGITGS
An asterisk follows results filed as active; i = inactive; nt = no result given.

SMILES	AHR act	HIF act	PLCg1 inh	Yeast superoxide	PLCb3 inh	HGIII-sPLA2 inh	AHR act confirm	PXR act counter
c1ccc(-c2noc(C3CCC3)n2)nc1	3.4	0.5	-0.2	108.0	-6.9	8.9	nt	nt
O=C(C1CCC1)N1CCc2cc(S(=O)(=O)N3CCN(c4ccccc4F)CC3)ccc21	nt	nt	-0.5	nt	2.1	3.6	nt	nt
Cc1ccc(OC(F)F)c(NC(=O)Nc2ccc3c(c2)OCO3)c1	82.0*	1.2	-2.5	104.2	-6.8	-11.8	74.8*	46.8*
O=C(Nc1cccc(S(=O)(=O)N2CCCCCC2)c1)c1ccc2c(c1)OCO2	81.6*	-0.2	1.4	106.0	7.2	-34.1	61.9*	163.9*
Cn1nnnc1SCC(=O)Nc1ccc2c(c1)OCO2	103.0*	1.8	0.6	105.2	-0.9	0.1	114.8*	16.5*
CSc1sc(C(=O)NN)c2c1C(O)CCC2 (stereo not given)	80.1*	0.2	-29.3	88.8	-45.3	7.2	10.8	3.9
O=C(NC(=S)Nc1ccc2cn[nH]c2c1)c1ccccc1	83.7*	2.6	0.2	99.8	-4.7	3.3	80.8*	75.3*
CCCCN(C(=O)c1cccc(S(=O)(=O)N2CCCCC2)c1)C1CCS(=O)(=O)C1 (stereo not given)	5.7	-0.7	3.0	94.4	-1.2	-2.4	nt	nt
O=C(Nc1cccc(-c2cn3ccsc3n2)c1)c1ccccc1	81.7*	0.8	-1.8	105.6	0.0	1.8	72.1*	14.0*
CC(=O)N1CCN(S(=O)(=O)c2ccccc2)C1c1ccccc1 (stereo not given)	101.6*	-0.3	2.0	92.3	1.5	5.7	8.8	62.7*
Cc1ccc(C(=O)NC(NC(=O)c2ccc(C)cc2)C(Cl)Cl)cc1	1.0	2.6	5.7	101.3	0.2	3.7	nt	nt
O=C1C(Cl)=C(NCC2CCCO2)C(=O)N1CCc1ccccc1 (stereo not given)	92.4*	2.8	-24.9	117.0	-38.7	-5.7	90.8*	65.3*
COc1ccccc1N1CCN(S(=O)(=O)c2ccc3c(c2)n(C)c(=O)c(=O)n3C)CC1	nt	nt	1.3	nt	1.9	2.4	nt	nt
Cc1ccccc1OCc1nc(C#N)c(N2CCCC2)o1	-0.1	-0.5	0.0	109.8	-2.5	-2.2	nt	nt
CCOC(=O)N/N=C/c1cn(CCCOc2ccccc2)c2ccccc12	104.7*	0.7	5.2	96.2	-2.9	-17.6	84.6*	33.9*
Cc1cccc(OCC(=O)Nc2cc(Cl)ccc2-n2cncn2)c1C	18.2	-0.6	-5.8	94.2	-7.5	-0.7	nt	nt
COC(=O)[C@]12C[C@H](CC(=O)N3CCOCC3)C(=O)N(Cc3ccco3)C1=C[C@H](C1CCCC1)O[C@@H]2C	nt	nt	-0.6	nt	0.8	-3.2	nt	nt
Cc1nc(N2CCN(c3ccccc3)CC2)nc2c1C(=O)CC(C)C2 (stereo not given)	91.8*	-0.3	2.2	105.9	0.9	0.0	62.3*	13.2*
O=C(Nc1ccccn1)c1ccc2ccccc2c1O	151.0*	1.5	-54.0	110.9	-63.1	3.9	151.8*	16.2*
CCOc1ccc(-c2cn(-c3ccccc3OC)c(=S)[nH]2)cc1	21.9	2.9	1.8	69.9	-5.8	15.1	nt	nt
O=C1C(Cl)=C(NCCc2ccccc2)C(=O)N1CCc1ccccc1	35.4	-17.9	-31.4	99.8	-46.4	2.6	nt	nt
O/N=C/c1cc(Cl)ccc1OCc1ccccc1Cl	106.4*	0.8	-3.2	119.7	0.1	-10.0	102.9*	14.9*
CCCc1c(C(=O)Nc2ccc(F)cc2F)cnn1-c1ccccc1	82.8*	0.1	-0.5	92.1	-4.7	9.8	90.6*	71.2*
O=S1(=O)N[C@@H](Cc2ccccc2)COc2cccc(N3CCC[C@@H]3CO)c21	nt	nt	-0.6	nt	-2.1	4.8	nt	nt
Cc1nn(C)c(C(=O)Nc2ccc(Br)cc2F)c1Br	87.7*	1.1	nt	97.5	nt	nt	110.4*	12.2*
SMILES	AHR act	HIF act	PLCg1 inh	Yeast superoxide	PLCb3 inh	HGIII-sPLA2 inh	AHR act confirm	PXR act counter
O=c1sc2ccccc2n1CCOc1ccccc1	108.8*	2.9	0.2	91.1	0.7	-5.8	123.2*	29.9*
O=C(Nc1ccc(Br)cc1F)c1cccnc1	125.6*	0.4	0.3	104.2	-0.9	5.5	59.9*	26.2*
Cn1ncc(Br)c1C(=O)Nc1ccc(F)cc1F	84.7*	-0.4	4.7	101.3	1.0	3.8	79.8*	17.4*
Cc1cccc(OCCn2c(=S)[nH]c3ccccc32)c1	80.8*	0.9	-0.5	108.5	0.8	-2.2	89.7*	74.0*
C#CCOCCOCCOCCNc1nc(N2CCN(C(=O)[C@H]([C@@H](C)CC)n3cc(CCCCN)nn3)CC2)nc(N2CCN(C(=O)[C@H](Cc3ccc(O)cc3)n3cc(CCO)nn3)CC2)n1	nt	nt	5.0	nt	1.7	-1.8	nt	nt
CC(=NN1CCN(c2ccccn2)CC1)c1ccccc1O	nt	nt	-2.7	nt	0.6	-3.4	nt	nt
N#Cc1ccccc1NC(=O)COc1ccccc1C(=O)Nc1ccccc1	93.3*	nt	-2.7	104.7	-9.8	-41.9	95.0*	41.1*
COC(=O)C1=C(C)N(Cc2ccc(C(F)(F)F)cc2)C(=NCc2ccccc2)NC1c1cccc(Cl)c1 (stereo not given)	nt	nt	8.0	nt	2.7	-0.9	nt	nt
CCCn1cc(C(=O)Nc2ccc(Oc3cccnc3)cc2)c2ccccc21	nt	nt	-1.1	nt	-5.5	-7.6	nt	nt
Cc1ccc([N+](=O)[O-])c(OCCN2CCNCC2)c1	-0.6	0.1	3.5	101.7	3.9	2.6	nt	nt
Cc1ccc(C2Nc3ccccc3-c3nc4ccccc4n32)o1 (stereo not given)	116.1*	1.5	i	111.4	i	-22.8	73.7*	53.3*
CCCCn1c(N)c(N(CCOC)C(=O)CSc2n[nH]c(-c3ccc(OC)cc3)n2)c(=O)[nH]c1=O	-2.3	-0.4	-0.7	93.8	-5.6	-0.9	nt	nt
CC(=O)Nc1nc(-c2ccc3ccccc3c2)cs1	-4.5	3.4	3.0	114.5	-4.3	-2.2	nt	nt
CCCC(=O)Nc1nn(C)c2nc3cc(C)ccc3cc12	84.8*	-0.3	nt	97.6	nt	nt	53.0*	nt
COc1ccc(S(=O)(=O)N2CCC(C(=O)NCC(=O)Nc3c(C)cccc3C)CC2)cc1OC	nt	nt	2.6	nt	-3.9	1.5	nt	nt
CCOc1cc(CNCCc2ccc(S(N)(=O)=O)cc2)ccc1OCC(=O)NC(C)(C)C	3.3	nt	1.4	92.9	4.6	-8.6	nt	nt
CCN1CCn2c3c(c4cc(C)ccc42)CCCC31 (stereo not given)	80.9*	0.3	-90.0	103.2	-121.1	2.8	105.2*	11.0*
Nn1c(SCC(=O)N2c3ccccc3Sc3ccc(Cl)cc32)nnc1-c1n[nH]c2c1CCC2	nt	nt	-1.0	nt	0.5	-14.2	nt	nt
FC(F)(F)c1cccc(-c2cc3nc(NCCCn4ccnc4)ccn3n2)c1	nt	nt	-66.5	nt	-104.6	-20.5	nt	nt
O=C(CC1Nc2cccc3cccc(c23)NC1=O)Nc1ccccc1 (stereo not given)	135.8*	-0.6	-15.2	93.7	-20.3	4.8	99.1*	78.8*
O=C(Nc1ccc(Cl)c(C(F)(F)F)c1)c1ccco1	81.7*	nt	-2.6	124.4	-0.1	-1.5	1.4	5.8
